Results published in PubChem BioAssay AID652048 (National Center for Advancing Translational Sciences (NCATS), 2013).
Among all 410,000 compounds or so, about 2,400 (0.59%) were called active. Rule as the data show it: active = max activation above about 30%; inactive = the rest. For the sample, actives were picked, then their nearest neighbours and some compounds at random.

These compounds were tested against D(3) dopamine receptor (Homo sapiens) (UniProt P35462) (assay: qHTS of D3 Dopamine Receptor Agonist: qHTS). Settings: D3R DiscoveRx beta-arrestin cells, luminescence, 90 min; active compounds read high.
How it was run: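 Agonist mode: compounds and dopamine controls were applied to plated cells for 90 min at 37 degrees C after an overnight attachment at 1500 cells/well. Luminescent read-out followed 30 - 60 minutes at room temperature with DiscoveRx detection reagent.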
Also: 0% is about no effect.

Sequence of D(3) dopamine receptor (Homo sapiens) (P35462 whole entry, looked up): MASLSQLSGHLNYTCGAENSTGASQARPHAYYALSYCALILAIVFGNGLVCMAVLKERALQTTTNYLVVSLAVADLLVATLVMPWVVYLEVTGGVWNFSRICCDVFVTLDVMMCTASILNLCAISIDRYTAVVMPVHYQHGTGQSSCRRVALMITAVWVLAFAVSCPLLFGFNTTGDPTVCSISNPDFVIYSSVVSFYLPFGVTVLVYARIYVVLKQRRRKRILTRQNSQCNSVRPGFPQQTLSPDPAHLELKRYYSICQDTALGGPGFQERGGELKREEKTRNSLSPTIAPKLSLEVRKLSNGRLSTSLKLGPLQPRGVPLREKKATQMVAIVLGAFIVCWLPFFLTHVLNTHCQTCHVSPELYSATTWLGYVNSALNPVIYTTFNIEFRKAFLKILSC

| SMILES | max activation |
| --- | --- |
| CCCS(=O)(=O)c1ncc(Cl)c(C(=O)Nc2scc(-c3ccccc3)c2C(=O)OCC)n1 | -8.93% (inactive) |
| O=C(Nc1cc(Br)ccc1F)c1nc[nH]c1C(=O)NCc1ccccc1 | -7.03% (inactive) |
| Cc1oc2c(C)c3oc(=O)c(CC(=O)N[C@@H](CC(C)C)C(=O)N[C@@H](Cc4ccccc4)C(=O)O)c(C)c3cc2c1C | 11.4% (inactive) |
| COc1ccc(NC(=O)CCN2CCN(CCO)CC2)cc1 | 4.05% (inactive) |
| CCOc1ccc(OCC)c(-c2c(=O)n(OCc3ccc(Cl)cc3)c3ccccc3[n+]2[O-])c1 | 39.5% (active) |
| CC(C)c1ccc(OCC(O)CN2CCN(c3ccccn3)CC2)cc1 (stereo not given) | 42.2% (active) |
| COc1ccc(-c2nc3n(c2Br)CCC3)cc1 | 8% (inactive) |
| Cc1cccc2nc(CSc3nc4[nH]ncc4c(=O)n3-c3cccc(Cl)c3)cc(=O)n12 | 32.7% (active) |
| O=C(COC(=O)c1cc(=O)[nH]c2ccccc12)NCc1cccc(Cl)c1 | 3.7% (inactive) |
| CC(=O)OC[C@H]1O[C@@H](O[C@H]2[C@H](O)[C@@H](OC(=O)c3ccccc3C(=O)O)[C@H](O)O[C@@H]2COC(C)=O)[C@H](O)[C@@H](OC(=O)c2ccccc2C(=O)O)[C@@H]1O | 2.74% (inactive) |
| FCOC(C(F)(F)F)C(F)(F)F | 9.08% (inactive) |
| Cc1c(C=O)c2ccccn2c1C(=O)c1ccncc1 | 31.8% (active) |
| Cc1noc(C)c1C(=O)Nc1ccccn1 | 31.1% (active) |
| O=C(Nc1ncccc1O)c1ccc(S(=O)(=O)N2CCCC2)cc1 | 1.73% (inactive) |
| Cc1ccccc1Nc1nc(N)nc(COC(=O)CCC(=O)c2ccc(F)cc2)n1 | 2.22% (inactive) |
| CC(=O)Nc1ccc(C(=O)CSc2nnc(Cc3ccccc3)o2)cc1 | 46.1% (active) |
| O=C(Cn1cnc2c(oc3ccccc32)c1=O)Nc1ccc(OC(F)(F)F)cc1 | 2.62% (inactive) |
| Cc1ccc(N(Cc2ccc(C(=O)Nc3ccccc3C(=O)NCc3ccco3)cc2)S(C)(=O)=O)cc1C | 33.8% (active) |
| Cc1cc(C)cc(NC(=O)N(C)Cc2ccccc2)c1 | -3.6% (inactive) |
| CS(=O)(=O)N1CCC(C(=O)N2CCN(c3ccccc3)CC2)CC1 | 6.05% (inactive) |
| Oc1ccc(Cl)c2c1CCC2 | -6.75% (inactive) |
| Cc1ccc(CNC(=O)[C@@H](NC(=O)Cc2ccccc2)C(C)C)cc1 | -1.46% (inactive) |
| CN1CC(O)c2cc(N=NC(N)=O)c(O)cc21 (stereo not given) | -13% (inactive) |

| SMILES | max activation |
| --- | --- |
| COC(=O)c1ccccc1NC(=O)c1cnn(-c2ccc(F)cc2)c1-n1cccc1 | -7.92% (inactive) |
| CCC(Cc1ccccc1)NS(=O)(=O)c1ccc2c(c1)NC(=O)CS2 (stereo not given) | 34.1% (active) |
| COc1ccc(OC)c(CCNC(=O)c2nn(C)c3c2CS(=O)(=O)c2ccccc2-3)c1 | 2.65% (inactive) |
| Cc1ccc(OCCSc2nc(-c3cccs3)nc3cc(=O)[nH]n23)cc1Cl | 6.63% (inactive) |
| COc1cc(Nc2nc(-c3ccc(OC)c(OC)c3)nc3ccccc23)cc(OC)c1 | -6.69% (inactive) |
| CCOc1ccccc1NC(=O)Cc1cccs1 | 49.3% (active) |
| CNC(=O)c1[nH]cnc1C(=O)N[C@@H](CC(C)C)C(=O)OCc1ccccc1 | 15.1% (inactive) |
| CC1(C)S[C@@H]2[C@H](NC(=O)COc3ccccc3)C(=O)N2C1C(=O)OCc1ccccc1 (stereo not given in full) | -3.7% (inactive) |
| Cn1c(CCN2CCN(c3ccccn3)CC2)nc2cc(NS(=O)(=O)c3ccc(F)cc3)ccc21 | 2.61% (inactive) |
| CCOC(=O)c1cnc(SCC(=O)Nc2cccc(OC)c2)nc1N | 6.65% (inactive) |
| COc1ccc(/C=C/C(=O)c2cc(Br)ccc(=O)c2O)cc1 | -1.59% (inactive) |
| O=C(CCSCc1ccccc1F)N1CCN(c2ccc(Cl)cc2)CC1 | 57.2% (active) |
| COc1cc(SC#N)ccc1N=Cc1c(C)[nH]n(-c2ccc(C)cc2)c1=O | 37.3% (active) |
| Cc1ccccc1-n1c(SCC(=O)Nc2cccc3ccccc23)nc(O)cc1=O | 0.0019% (inactive) |
| Cc1c(NS(=O)(=O)c2cc(C(=O)NCCc3ccc(F)cc3)cc(Cl)c2Cl)c(=O)n(-c2ccccc2)n1C | 0.49% (inactive) |
| Cc1ccc(C(=O)COC(=O)CCN2C(=O)C3C4CCC(C4)C3C2=O)cc1C (stereo not given) | -16.9% (inactive) |
| CCC(=O)N1CCc2cc(S(=O)(=O)NC(Cc3ccccc3)C(=O)NCc3ccc(C)cc3)ccc21 (stereo not given) | 3.11% (inactive) |
| CC(C)CCNC(=O)c1cccnc1Sc1ccccc1 | -0.291% (inactive) |
| CC(Oc1ccccc1)C(=O)N[C@@H]1C(=O)N2[C@@H]1SC(C)(C)[C@@H]2C(=O)O (stereo not given in full) | 8.72% (inactive) |
| c1ccc2cc(C3=NCCN3)ccc2c1 | -15.2% (inactive) |
| Cc1cc(NS(=O)(=O)c2ccc(NC(=O)c3ccccc3C)cc2)nc(C)n1 | 0.492% (inactive) |
| Cc1oc2ncnc(N3CCCCC3)c2c1C(=O)N1CCN(c2cccc(Cl)c2)CC1 | -5.06% (inactive) |
| Nc1ccccc1SC(C[N+](=O)[O-])c1ccccc1 (stereo not given) | 0.396% (inactive) |

| SMILES | max activation |
| --- | --- |
| Cc1ccc(Nc2ccc3cc(S(=O)(=O)N4CCCCC4)ccc3n2)cc1F | 3.49% (inactive) |
| O=C(c1ccco1)n1nc(-c2ccc(Cl)cc2)nc1NCc1ccccc1 | -9.35% (inactive) |
| Cc1ccc(C(=O)Nc2cc3c(cc2N2CCCC2)n(C)c(=O)c(=O)n3C)cc1 | -5.76% (inactive) |
| CCCCN(CC)CCCNC(=O)c1nn(C)c2c1CSc1ccccc1-2 | 3.9% (inactive) |
| Cc1noc(C)c1C(=O)NCCc1ccc(S(N)(=O)=O)cc1 | 4.23% (inactive) |
| Cc1ccc2[nH]c3c(=O)n(CC(=O)NC(C)C)ncc3c2c1 | 2.56% (inactive) |
| COc1cc(Cl)c(NC(=O)C(NS(=O)(=O)c2cccs2)C(C)C)c(OC)c1 (stereo not given) | 6.54% (inactive) |
| Cc1ccc(-c2nc3cccc(C)n3c2Nc2ccc3c(c2)OCCO3)cc1 | -6.45% (inactive) |
| COc1ccc(NC(=O)CSc2nc3ccccc3[nH]2)cc1 | 0.0768% (inactive) |
| CC(C)(C)OC(=O)CNC(=O)c1[nH]cnc1C(=O)N[C@@H](CCCCN)C(=O)OC(C)(C)C | 0% (inactive) |
| COC(=O)c1ccccc1NS(=O)(=O)c1ccc2c(c1)CCCN2C(C)=O | -8.34% (inactive) |
| CC(=O)O[C@H]1CC[C@@]2(C)C(=CC[C@@H]3[C@@H]2CC[C@]2(C)C(c4cccnc4)=CC[C@@H]32)C1 | 6.91% (inactive) |
| CCN1C(=NCCc2cccnc2)N[C@@H](c2ccccc2)C(C(=O)OC)=C1C | -55.8% (inactive) |
| COc1ccc2cc(CNc3ccc(OC)c(OC)c3)c(=O)n(CC(=O)Nc3ccccc3F)c2c1 | 2.84% (inactive) |
| N#CC(C(=O)c1ccc(S(=O)(=O)N2CCCCCC2)cc1)c1nc2ccccc2[nH]1 (stereo not given) | 24% (inactive) |
| Cc1ccc(C)c(N2C(=O)N(Cc3c(F)cccc3Cl)c3ccccc3S2(=O)=O)c1 | 64.6% (active) |
| Cc1cc2nc(-c3ccc(NC(=O)c4cc5ccccc5o4)cc3)oc2cc1C | 2.05% (inactive) |
| CCc1ccc(CN(Cc2ccco2)C(=O)c2ccccc2Cl)cc1 | -16.7% (inactive) |
| Cc1c(OC(C)C(=O)N[C@@H](Cc2ccccc2)C(=O)O)ccc2c3c(c(=O)oc12)CCCC3 (stereo not given in full) | 37.1% (active) |
| Cc1cc(C)cc(Nc2ncnc3onc(-c4ccc(F)cc4)c23)c1 | 9.02% (inactive) |
| COc1cccc(C(=O)Nc2c3c(nn2-c2cccc(C)c2C)CS(=O)(=O)C3)c1OC | -20.8% (inactive) |
| COc1ccc(-c2nc3cc(C)ccn3c2NC2CCCCC2)cc1SC1CCCCC1 | 18.2% (inactive) |
| CSc1ccc(CCNC(=O)C2CCN(c3nnc(-n4cccc4)s3)CC2)cc1 | -2.44% (inactive) |

| SMILES | max activation |
| --- | --- |
| Cc1ccc(OCCSc2nc(C)c(Cc3ccccc3)c(=O)[nH]2)cc1 | 4.35% (inactive) |
| O=C(Cn1nnc(-c2ccccc2)n1)N/N=C/c1ccc(-c2ccc(Cl)cc2)o1 | 34.9% (active) |
| COc1ccc(N)cc1NC(=O)CN1CCOCC1 | 3.16% (inactive) |
| Cc1ccc(C)c(N2CCN(C(=O)CCc3c(C)nc4c(c3C)c(=O)n(C)c(=O)n4C)CC2)c1 | 1.37% (inactive) |
| CC(=O)NC(=O)c1ccccc1O | -11.8% (inactive) |
| COc1cc(-n2c(C)nc3cc(C(=O)NCc4ccco4)ccc32)cc(OC)c1OC | -12.8% (inactive) |
| COc1ccc(Cl)cc1NC(=O)Cn1c(=O)c2ccccc2n2nncc12 | -7.09% (inactive) |
| CCC(=O)N1CCC(C(N)=O)(N2CCCCC2)CC1 | 1.17% (inactive) |
| CC(C)(C)OC(=O)N1CCC(c2c(C(=O)N3CCN(c4cccc(Cl)c4)CC3)cnn2-c2cccc(Cl)c2)CC1 | -9.63% (inactive) |
| CC(C)c1ccccc1OCC(O)CN(CC(O)COc1cccc2ccccc12)C(C)C (stereo not given) | 13.3% (inactive) |
| O=C1CC(c2nnc(Cc3ccc(Cl)cc3)o2)CN1c1ccccc1 (stereo not given) | 10.5% (inactive) |
| Cc1cccc(C)c1NC(=O)NC1=CCCN1C | 0.916% (inactive) |
| COc1ccc(C(=O)c2oc3ccccc3c2NC(=O)COc2cccc(C)c2)cc1 | -8.79% (inactive) |
| CC1(C)S[C@@H]2[C@H](N=CN3CCCCCC3)C(=O)N2[C@H]1C(=O)O | -22.5% (inactive) |
| COc1cc2ccccc2cc1C(=O)Nc1cccc(-c2nc3ccccc3o2)c1 | 9.76% (inactive) |
| Cc1ccccc1C(=O)Nc1sc2c(c1C(=O)N1CCC(C)CC1)CCCC2 | -2.21% (inactive) |
| COc1cc(NS(=O)(=O)c2cccs2)cc(OC)c1 | -2.4% (inactive) |
| O=C1c2ccccc2S(=O)(=O)N1Cc1c(F)cccc1Cl | -0.264% (inactive) |
| CN(CC(=O)Nc1ccccc1F)S(=O)(=O)c1ccc2c(c1)c(=O)n(C)c(=O)n2C | 47.6% (active) |
| N#CCSc1nc2ccc(N3CCOCC3)cc2c(=O)n1CCc1ccccc1 | 3.32% (inactive) |
| O=C(c1ccc(Br)o1)N1CCN(CCOc2ccccc2)CC1 | 54.7% (active) |
